Reference: ChEMBL document CHEMBL3988442, “University of Dundee, Small-Polar-MMV Screening Library” (2021)
For some of these results: Entries with a potency or affinity are not part of this list.

Columns and labels:
Design in all cases: scale not given: direction of the effect not stated beside the values
[1] = molecular target: Protein translocase subunit SecA (Escherichia coli (strain K12)) (UniProt P10408); experiment: Assay to Identify E. coli SecA ATPase Inhibitors; format: functional; conditions: 30 µM
Protein translocase subunit SecA (Escherichia coli (strain K12)), sequence (P10408 whole entry): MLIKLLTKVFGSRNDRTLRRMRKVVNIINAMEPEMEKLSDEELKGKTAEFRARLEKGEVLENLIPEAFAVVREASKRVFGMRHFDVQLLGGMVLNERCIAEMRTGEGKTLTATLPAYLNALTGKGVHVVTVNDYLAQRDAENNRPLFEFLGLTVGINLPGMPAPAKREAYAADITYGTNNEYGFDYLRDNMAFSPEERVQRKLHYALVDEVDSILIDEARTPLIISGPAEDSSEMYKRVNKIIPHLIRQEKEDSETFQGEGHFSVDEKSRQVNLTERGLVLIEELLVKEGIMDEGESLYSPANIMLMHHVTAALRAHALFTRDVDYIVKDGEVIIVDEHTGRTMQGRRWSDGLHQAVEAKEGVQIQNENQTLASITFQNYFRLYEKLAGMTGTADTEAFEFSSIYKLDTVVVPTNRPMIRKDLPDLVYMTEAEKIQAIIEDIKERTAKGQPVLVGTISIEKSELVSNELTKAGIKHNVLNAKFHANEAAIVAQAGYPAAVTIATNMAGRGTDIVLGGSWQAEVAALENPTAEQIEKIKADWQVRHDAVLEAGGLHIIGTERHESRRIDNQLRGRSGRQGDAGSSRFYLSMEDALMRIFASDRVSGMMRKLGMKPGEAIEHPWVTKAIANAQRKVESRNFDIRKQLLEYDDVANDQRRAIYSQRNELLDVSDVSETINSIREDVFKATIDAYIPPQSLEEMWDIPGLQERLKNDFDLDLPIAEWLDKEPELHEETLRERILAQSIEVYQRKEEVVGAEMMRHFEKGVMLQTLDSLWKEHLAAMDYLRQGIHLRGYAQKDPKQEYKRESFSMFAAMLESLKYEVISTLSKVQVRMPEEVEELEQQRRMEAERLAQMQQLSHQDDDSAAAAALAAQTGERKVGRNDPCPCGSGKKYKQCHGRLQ

[2] = molecular target: T1, Ubiquitin-activating enzyme e1, putative (Leishmania donovani (strain BPK282A1)) (UniProt E9BSI1); experiment: Leishmania donovani Ubiquitin Activating Enzyme (LdE1); format: functional; conditions: 30 µM
T1 sequence (whole entry): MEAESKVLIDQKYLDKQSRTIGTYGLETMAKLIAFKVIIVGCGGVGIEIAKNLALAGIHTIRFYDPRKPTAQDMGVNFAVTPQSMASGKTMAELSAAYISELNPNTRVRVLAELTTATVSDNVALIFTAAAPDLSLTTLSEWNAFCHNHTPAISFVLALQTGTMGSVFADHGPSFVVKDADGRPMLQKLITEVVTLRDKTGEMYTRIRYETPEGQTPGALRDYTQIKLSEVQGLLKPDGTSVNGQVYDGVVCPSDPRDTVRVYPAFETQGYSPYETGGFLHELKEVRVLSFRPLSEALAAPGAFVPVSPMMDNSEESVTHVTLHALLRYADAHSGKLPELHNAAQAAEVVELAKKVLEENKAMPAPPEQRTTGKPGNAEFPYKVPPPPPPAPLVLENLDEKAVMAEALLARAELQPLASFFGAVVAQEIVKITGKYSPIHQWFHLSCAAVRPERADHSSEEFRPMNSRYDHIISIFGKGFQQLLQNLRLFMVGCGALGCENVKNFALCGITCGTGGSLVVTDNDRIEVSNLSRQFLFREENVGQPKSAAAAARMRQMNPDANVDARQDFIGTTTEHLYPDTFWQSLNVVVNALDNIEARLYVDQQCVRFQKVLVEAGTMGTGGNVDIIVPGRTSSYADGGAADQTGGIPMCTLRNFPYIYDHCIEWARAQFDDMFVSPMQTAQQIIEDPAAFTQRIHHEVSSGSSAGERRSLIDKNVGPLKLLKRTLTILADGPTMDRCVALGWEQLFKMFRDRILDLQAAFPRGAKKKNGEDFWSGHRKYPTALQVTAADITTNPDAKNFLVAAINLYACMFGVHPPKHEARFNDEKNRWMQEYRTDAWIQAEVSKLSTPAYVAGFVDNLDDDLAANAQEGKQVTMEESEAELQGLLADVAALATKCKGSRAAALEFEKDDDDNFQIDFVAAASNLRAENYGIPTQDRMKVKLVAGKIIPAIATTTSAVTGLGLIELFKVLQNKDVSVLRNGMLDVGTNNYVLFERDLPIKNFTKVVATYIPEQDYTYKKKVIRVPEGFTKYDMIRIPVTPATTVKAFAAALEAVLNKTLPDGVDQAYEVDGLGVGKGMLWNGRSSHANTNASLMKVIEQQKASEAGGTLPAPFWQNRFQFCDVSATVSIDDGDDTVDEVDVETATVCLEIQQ

[3] = molecular target: AMP-activated protein kinase, AMPK (Homo sapiens) (UniProt P54646+O43741+P54619+Q9UGJ0+Q9Y478+Q13131+Q9UGI9); experiment: AMP-dependent Kinase enzyme assay. An in vitro enzyme assay that detects ADP turnover that is directly proportional to AMPK activity. This uses naive AMPK that is activated during the assay with MK-8722; format: functional; conditions: 30 µM
[4] = molecular target: Sialic acid-binding Ig-like lectin 9 (Homo sapiens) (UniProt Q9Y336); experiment: Hs-Siglec9 ALPHAscreen SOP 20170721; conditions: 10 µM
Sialic acid-binding Ig-like lectin 9 (Homo sapiens), sequence (Q9Y336 whole entry): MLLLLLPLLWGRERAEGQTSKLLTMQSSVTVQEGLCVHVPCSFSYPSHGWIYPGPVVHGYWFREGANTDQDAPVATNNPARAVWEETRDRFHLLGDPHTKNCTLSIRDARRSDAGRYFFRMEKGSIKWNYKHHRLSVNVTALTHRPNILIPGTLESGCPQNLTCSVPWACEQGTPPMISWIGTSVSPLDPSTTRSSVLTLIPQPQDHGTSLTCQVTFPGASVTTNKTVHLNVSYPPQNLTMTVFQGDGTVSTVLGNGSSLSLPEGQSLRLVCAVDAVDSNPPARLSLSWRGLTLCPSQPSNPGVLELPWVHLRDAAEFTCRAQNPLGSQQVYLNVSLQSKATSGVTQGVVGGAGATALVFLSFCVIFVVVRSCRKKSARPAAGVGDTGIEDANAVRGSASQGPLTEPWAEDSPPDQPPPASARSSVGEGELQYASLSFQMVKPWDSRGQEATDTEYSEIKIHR

Trypanosoma cruzi = experiment: Trypanosoma cruzi phosphomannomutase and mannose-1-phosphate guanylyltransferase assay; format: functional; conditions: 10 µM
[5] = molecular target: T2, Arginase-2, mitochondrial (Homo sapiens) (UniProt P78540); experiment: in vitro enzyme assay to detect the production of urea directly proportional to the activity of Arginase II; format: functional; conditions: 33.3 µM; also: in the data most compounds retested in dose-response had high values
T2 sequence (whole entry): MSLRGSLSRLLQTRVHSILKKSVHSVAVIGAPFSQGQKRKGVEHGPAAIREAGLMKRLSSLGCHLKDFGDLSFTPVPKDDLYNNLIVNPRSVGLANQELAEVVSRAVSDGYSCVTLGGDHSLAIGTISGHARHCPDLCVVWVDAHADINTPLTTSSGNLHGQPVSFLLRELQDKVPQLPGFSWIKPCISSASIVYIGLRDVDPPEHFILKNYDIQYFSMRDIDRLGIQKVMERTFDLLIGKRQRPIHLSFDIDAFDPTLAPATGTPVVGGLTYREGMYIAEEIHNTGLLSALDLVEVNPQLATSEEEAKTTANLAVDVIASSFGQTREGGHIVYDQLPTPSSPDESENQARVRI

[6] = molecular target: T3, Proteasome subunit beta (Trypanosoma cruzi) (UniProt O96673); experiment: Trypanosoma cruzi proteasome chymotrypsin-like activity (TcProtChymo) assay.; also: in the data most compounds retested in dose-response had high values; format: functional; conditions: 9.37 µM
T3 sequence (whole entry): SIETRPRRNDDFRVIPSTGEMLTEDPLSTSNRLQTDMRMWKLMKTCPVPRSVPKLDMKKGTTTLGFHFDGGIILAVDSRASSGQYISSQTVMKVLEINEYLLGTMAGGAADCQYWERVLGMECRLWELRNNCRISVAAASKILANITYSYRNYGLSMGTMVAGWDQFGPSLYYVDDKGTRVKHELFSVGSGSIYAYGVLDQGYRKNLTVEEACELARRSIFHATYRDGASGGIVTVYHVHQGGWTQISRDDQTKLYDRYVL

Homo sapiens = species on record: Homo sapiens; experiment: To identify inhibition of the IFN signalling (Jak-Stat) pathway via expression of an eGFP reporter gene under the control of an IFN-stimulated response element (ISRE) containing MxA promoter.; format: functional; conditions: 30 µM
[7] = molecular target: T4, Tyrosyl-tRNA synthetase, putative (Trypanosoma cruzi (strain CL Brener)) (UniProt Q4DSP6); experiment: Trypanosoma cruzi tyrosyl tRNA synthetase (TcYRS) _High Tyrosine SOP; format: functional; conditions: 30 µM; also: in the data most compounds retested in dose-response had high values
T4 sequence (whole entry): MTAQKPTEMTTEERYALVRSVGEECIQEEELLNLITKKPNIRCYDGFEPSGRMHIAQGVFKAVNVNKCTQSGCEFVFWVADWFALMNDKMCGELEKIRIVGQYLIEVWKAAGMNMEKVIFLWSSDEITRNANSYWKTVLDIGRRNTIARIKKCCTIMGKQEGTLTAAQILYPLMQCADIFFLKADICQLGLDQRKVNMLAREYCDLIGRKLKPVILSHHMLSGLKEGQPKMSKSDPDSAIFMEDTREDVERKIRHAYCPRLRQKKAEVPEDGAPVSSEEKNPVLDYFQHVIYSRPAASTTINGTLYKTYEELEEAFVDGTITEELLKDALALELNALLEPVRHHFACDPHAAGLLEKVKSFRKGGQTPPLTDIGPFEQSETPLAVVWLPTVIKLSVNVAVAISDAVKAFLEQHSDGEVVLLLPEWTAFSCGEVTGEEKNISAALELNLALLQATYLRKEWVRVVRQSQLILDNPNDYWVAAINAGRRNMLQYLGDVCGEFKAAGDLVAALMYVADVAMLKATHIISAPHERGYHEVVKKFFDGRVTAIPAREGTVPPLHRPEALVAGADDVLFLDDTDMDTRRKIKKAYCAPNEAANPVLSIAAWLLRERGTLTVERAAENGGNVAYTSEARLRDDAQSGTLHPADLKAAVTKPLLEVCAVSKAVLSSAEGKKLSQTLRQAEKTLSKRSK

[8] = molecular target: T4, Tyrosyl-tRNA synthetase, putative (Trypanosoma cruzi (strain CL Brener)); experiment: Trypanosoma cruzi tyrosyl tRNA synthetase (TcYRS) SOP; format: functional; conditions: 30 µM
[9] = molecular target: Chromo domain-containing protein 1 (Saccharomyces cerevisiae (strain ATCC 204508 / S288c) (Baker's yeast)) (UniProt P32657); experiment: ScCHD-1 Enzyme Inhibition Assay; format: functional; conditions: 30 µM; also: in the data most compounds retested in dose-response had high values
Chromo domain-containing protein 1 (Saccharomyces cerevisiae (strain ATCC 204508 / S288c) (Baker's yeast)), sequence (P32657 whole entry, the tested form may be a part): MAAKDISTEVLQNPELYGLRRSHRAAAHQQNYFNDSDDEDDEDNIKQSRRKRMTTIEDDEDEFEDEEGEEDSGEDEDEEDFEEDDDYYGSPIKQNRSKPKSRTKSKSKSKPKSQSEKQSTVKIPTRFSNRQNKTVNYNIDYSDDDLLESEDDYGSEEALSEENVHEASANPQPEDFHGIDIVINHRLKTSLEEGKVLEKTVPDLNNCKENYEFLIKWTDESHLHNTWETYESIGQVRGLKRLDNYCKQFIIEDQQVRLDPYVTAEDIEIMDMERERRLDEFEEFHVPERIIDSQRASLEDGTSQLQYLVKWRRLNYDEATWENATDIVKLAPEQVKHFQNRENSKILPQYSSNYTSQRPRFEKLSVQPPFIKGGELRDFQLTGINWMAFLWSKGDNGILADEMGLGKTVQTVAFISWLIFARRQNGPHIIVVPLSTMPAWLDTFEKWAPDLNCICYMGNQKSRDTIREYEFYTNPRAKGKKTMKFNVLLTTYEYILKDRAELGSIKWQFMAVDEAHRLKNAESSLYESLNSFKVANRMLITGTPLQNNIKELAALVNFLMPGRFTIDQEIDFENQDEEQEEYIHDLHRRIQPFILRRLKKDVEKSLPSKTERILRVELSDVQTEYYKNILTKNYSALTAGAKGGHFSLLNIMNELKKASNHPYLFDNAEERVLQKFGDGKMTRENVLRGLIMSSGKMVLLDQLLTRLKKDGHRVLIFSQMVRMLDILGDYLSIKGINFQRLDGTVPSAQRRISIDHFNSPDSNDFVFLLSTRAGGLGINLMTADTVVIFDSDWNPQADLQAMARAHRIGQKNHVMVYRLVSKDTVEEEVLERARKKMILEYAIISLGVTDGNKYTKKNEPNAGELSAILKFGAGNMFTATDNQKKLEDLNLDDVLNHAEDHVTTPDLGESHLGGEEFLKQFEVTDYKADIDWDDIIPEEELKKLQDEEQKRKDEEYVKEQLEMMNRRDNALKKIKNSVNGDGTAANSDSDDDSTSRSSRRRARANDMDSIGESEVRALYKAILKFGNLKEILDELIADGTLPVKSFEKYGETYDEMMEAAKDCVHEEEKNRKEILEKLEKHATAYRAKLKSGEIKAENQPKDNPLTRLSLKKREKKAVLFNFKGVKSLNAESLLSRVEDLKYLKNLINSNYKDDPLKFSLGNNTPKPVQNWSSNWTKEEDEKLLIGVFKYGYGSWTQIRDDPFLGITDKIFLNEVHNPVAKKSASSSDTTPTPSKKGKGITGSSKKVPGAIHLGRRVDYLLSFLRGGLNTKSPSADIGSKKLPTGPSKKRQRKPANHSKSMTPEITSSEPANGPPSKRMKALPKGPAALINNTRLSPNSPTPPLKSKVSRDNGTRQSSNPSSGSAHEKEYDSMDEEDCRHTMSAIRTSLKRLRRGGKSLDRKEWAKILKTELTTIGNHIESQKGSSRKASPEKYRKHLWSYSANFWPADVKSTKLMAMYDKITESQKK

Compound | Percent Effect [1] | Percent Effect [2] | Percent Effect [3] | Percent Effect [4] | Percent Effect (Trypanosoma cruzi) | Percent Effect [5] | Percent Effect [6] | Percent Effect (Homo sapiens) | Percent Effect [7] | Percent Effect [8] | Percent Effect [9]
CCN(CC)Cc1cn2c(n1)CN(C(=O)c1cc(C)on1)CC2 | -2.81% | 16.2% | 5.86% | -5.08% | -4.01% | 9.24% | 23.2% | -1.45% | 2.16% | 10.3% | -0.746%
Cc1ccsc1C(=O)N1CC(C(=O)NCC2CC2)C2(CCOCC2)C1 (stereo not given) | -6.49% | 7.79% | 87.3% | -3.49% | -9.57% | 1.94% | 8.36% | 27.5% | 0% | -3.85% | -7.68%
CC(C)c1ncc2c(n1)CN(Cc1cccc(C#N)c1)CC2 | -3.01% | 0% | -28.8% | 8.37% | 4.89% | 3.06% | 5.01% | -9.04% | 5.39% | 4.88% | 2.88%
Cc1cc(N2CCN(Cc3ccc(-c4cc[nH]n4)o3)CC2)cc(C)n1 | -5.81% | 13.3% | -25.4% | 33.9% | 10.2% | 10.9% | 12.7% | 9.15% | 3.83% | 13.6% | -5.59%
O=C([C@H]1CCCO1)N1CCCC2(CCN(Cc3ccncc3)C2=O)C1 (stereo not given in full) | -1.19% | 10.4% | 3.88% | -8.92% | -7.79% | 7.1% | 11.3% | 31.4% | 3.17% | 6.41% | -8.64%
COc1cccc(C2CCCN2C(=O)c2cc3c([nH]c2=O)CCC3)c1 (stereo not given) | -1.17% | 5.41% | 0.0672% | -4.05% | 1.17% | 25% | 16% | 5.64% | 7.92% | 6.1% | -6.8%
Cn1cc(N2CC3(CCN(S(=O)(=O)C4CC4)C3)CC2=O)cn1 (stereo not given) | -2.73% | 18.7% | -7.51% | -0.00481% | 3.09% | -11.3% | 10.6% | -1.37% | 7.29% | 27.5% | -13.5%
CNC(=O)[C@@]12CCCN(c3ncccn3)[C@@H]1CN(C(=O)NC(C)C)C2 | -0.175% | 20.8% | 3.44% | -13.2% | -0.296% | 1.94% | 16.5% | 12.8% | -6.35% | 14.1% | -12.4%
c1cnc(-c2cnc(N3CCSCC3)nc2C2CCCO2)cn1 (stereo not given) | -4.61% | 6.76% | 9.87% | 3.27% | -5.53% | -1.16% | 9.98% | 10.7% | 1.07% | 6.49% | -13.3%
Cc1noc(C2CCC3(CCN(C(=O)C4=CCCCC4)CC3)O2)n1 (stereo not given) | -7.11% | 10.8% | -5.86% | 30.2% | 3.42% | 3.23% | 8.67% | 3.52% | 8.6% | 16.1% | -7.09%
CCO[C@@H]1CCN(C(=O)c2ccc[nH]2)[C@@H]1Cc1cnn(C)c1 | -3.08% | 0% | 17.3% | -3.48% | -5.91% | 3.5% | 2.56% | 19.4% | 4.25% | 3.85% | -2.5%
CC(=O)N1CC[C@H]2OCC[C@@]2(C(=O)NCc2ccco2)C1 | -5.68% | 5.33% | -0.449% | 12.6% | -2.12% | -44.3% | 11.3% | -5.97% | 4.17% | 5% | -6.83%
CN(C)c1ncccc1CNC(=O)N1CCCC1CN1CCCCC1 (stereo not given) | -3.1% | 23.4% | -3.23% | 0.716% | -2.25% | -0.356% | 9.63% | 3.33% | 7.77% | 14.6% | -9.2%
c1ccc(-c2noc(CN3CCOC(Cn4cccn4)C3)n2)nc1 (stereo not given) | -0.328% | 0% | 4.78% | 8.36% | 0.188% | -1.53% | 3.51% | 6.16% | -0.49% | -2.44% | 4.99%
O=C(NCCNc1ncccn1)c1ccc(-c2ccco2)[nH]c1=O | -5.27% | 27% | -6.43% | 9.97% | 1.23% | -11.6% | 15.9% | 6.48% | 8.37% | 23.5% | -11.4%
CCC(CC)c1cc(C(=O)N2CCCC(n3cncn3)C2)on1 (stereo not given) | -2.21% | -1.39% | -4.63% | 9.13% | 3.6% | 22.5% | 11.9% | -8.85% | 1.05% | 5.13% | 0.586%
Cc1noc(C)c1CN1C[C@@H]2COC[C@H](C(=O)N3CCCCO3)[C@@H]2C1 | -5.77% | 8% | 8.79% | -0.115% | -5.12% | -1.17% | 7.31% | 3.63% | 6.38% | 8.97% | -0.163%
Cc1cc(C[C@@H]2CCC[C@H]2NCc2cc(C)c(O)c(C)c2)on1 | 0.891% | 9.46% | 18.3% | -0.421% | -9.88% | -0.232% | 15.1% | 41.8% | 0% | 9.09% | -12.1%
CCc1noc(C(C)N2CCN(c3ccc(C#N)cn3)CC2)n1 (stereo not given) | -5.24% | 10.5% | 4.88% | -4.78% | -4.58% | -1.18% | 14.9% | 17.9% | 4.25% | 5.2% | -5.13%
COc1ccc(NC(=O)NC(C)c2nc[nH]n2)cc1 (stereo not given) | -1.78% | 8.11% | -0.122% | 9.35% | 3.03% | 19.6% | 17.9% | -13.4% | 0% | 11.1% | -3.04%
